Assay results: PubChem BioAssay
Active and inactive are the calls of the source.

Tests used:
[1] = optical density shifts of acrAB sulA E. coli – strain DRC41, OD650, 48 h, E. coli filamentation inducer project, primary screen (AID 1152); conditions: higher = more signal, called active from +8 up or from −8 down;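 also: E. coli MC1000 strain DRC41 lacking acrAB efflux pump and sulA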
[2] = probe aLefty1 binding on compound microarray – biochemical, small-molecule microarray, 635/667 nm fluorescence, primary screen (AID 1153); conditions: higher = more signal;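 also: score merges spot fluorescence with signal-to-noise ratio from the scanned slide images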
[3] = plasmodial surface anion channel blockers, osmotic lysis – cell-based, P. falciparum Indochina, OD700, 1 h, primary screen (AID 1154); conditions: P. falciparum Indochina infected RBC osmotic lysis, higher = more signal, called active from +8 up or from −8 down
[4] = plasmodial surface anion channel blockers, osmotic lysis – cell-based, P. falciparum Indochina, OD700, 2 h, primary screen (AID 1155);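 also: lysis reports solute entry through the parasite surface anion channel PSAC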; conditions: P. falciparum Indochina infected erythrocytes, higher = more signal, called active from +8 up or from −8 down
[5] = changes in parasitized red cell lysis, either direction – P. falciparum Indochina, OD700, 3 h, PSAC antagonist project, primary screen (AID 1156); conditions: P. falciparum-infected erythrocytes, osmotic lysis, higher = more signal, called active from +8 up or from −8 down
[6] = plasmodial surface anion channel blockers, osmotic lysis – cell-based, P. falciparum Indochina, OD700, 18 h, primary screen (AID 1157); conditions: P. falciparum Indochina infected erythrocytes, osmotic lysis OD700, 18 h; higher = more signal, called active from +8 up or from −8 down
[7] = S6 kinase pathway phospho-S6 level changes – cell-based, A549, cytoblot, luminescence, serum-stimulated, primary screen (AID 1158); conditions: 5 h, higher = more signal;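 also: serum-stimulated A549 lung adenocarcinoma cells; signal is phosphorylated S6 detected by cytoblot immunostaining with HRP secondary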
[8] = target: NADPH oxidase 2 (Homo sapiens) (UniProt P04839); experiment: compounds shifting NOX2 Amplex Red fluorescence – cell-based, HEK293-NOX2, PMA-stimulated, NOX inhibitor project, primary screen (AID 1159); conditions: 45 min, higher = more signal, called active from +8 up or from −8 down; also: test concentration not given here
[9] = target: NADPH oxidase 4 (Homo sapiens) (UniProt Q9NPH5); experiment: compounds shifting NOX4 Amplex Red fluorescence – cell-based, HEK293-NOX4, tetracycline-induced, NOX inhibitor project, primary screen (AID 1160); conditions: HEK293-NOX4, Amplex Red H2O2 fluorescence, 45 min; higher = more signal, called active from +8 up or from −8 down
[10] = target: NADPH oxidase 5 (Homo sapiens) (UniProt Q96PH1); experiment: compounds shifting NOX5 Amplex Red fluorescence – cell-based, HEK293-NOX5, NOX inhibitor project, primary screen (AID 1161); conditions: HEK293-NOX5, ionomycin, 45 min, higher = more signal
NADPH oxidase 5 (Homo sapiens), sequence (Q96PH1 whole entry, looked up): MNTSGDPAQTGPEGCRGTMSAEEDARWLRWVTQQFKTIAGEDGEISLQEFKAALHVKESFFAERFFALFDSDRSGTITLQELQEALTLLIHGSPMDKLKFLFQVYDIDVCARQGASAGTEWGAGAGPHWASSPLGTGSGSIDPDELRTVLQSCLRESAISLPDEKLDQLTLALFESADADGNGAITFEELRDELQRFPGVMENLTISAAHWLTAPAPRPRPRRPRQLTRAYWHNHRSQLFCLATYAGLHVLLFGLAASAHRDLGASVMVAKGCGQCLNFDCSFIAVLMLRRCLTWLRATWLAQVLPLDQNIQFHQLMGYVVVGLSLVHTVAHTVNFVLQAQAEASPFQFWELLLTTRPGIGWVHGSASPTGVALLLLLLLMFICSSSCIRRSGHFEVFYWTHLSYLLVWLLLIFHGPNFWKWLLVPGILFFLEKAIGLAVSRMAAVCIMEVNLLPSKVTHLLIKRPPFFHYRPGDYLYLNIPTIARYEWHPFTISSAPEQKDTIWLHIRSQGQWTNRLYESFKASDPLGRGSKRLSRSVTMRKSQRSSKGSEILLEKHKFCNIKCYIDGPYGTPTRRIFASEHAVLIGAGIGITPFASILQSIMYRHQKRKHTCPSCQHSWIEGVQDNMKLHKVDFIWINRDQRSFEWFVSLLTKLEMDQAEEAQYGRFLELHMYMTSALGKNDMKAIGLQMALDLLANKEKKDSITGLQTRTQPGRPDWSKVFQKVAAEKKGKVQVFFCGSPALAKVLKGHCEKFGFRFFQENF

NADPH oxidase 2 (Homo sapiens), sequence (P04839 whole entry, looked up): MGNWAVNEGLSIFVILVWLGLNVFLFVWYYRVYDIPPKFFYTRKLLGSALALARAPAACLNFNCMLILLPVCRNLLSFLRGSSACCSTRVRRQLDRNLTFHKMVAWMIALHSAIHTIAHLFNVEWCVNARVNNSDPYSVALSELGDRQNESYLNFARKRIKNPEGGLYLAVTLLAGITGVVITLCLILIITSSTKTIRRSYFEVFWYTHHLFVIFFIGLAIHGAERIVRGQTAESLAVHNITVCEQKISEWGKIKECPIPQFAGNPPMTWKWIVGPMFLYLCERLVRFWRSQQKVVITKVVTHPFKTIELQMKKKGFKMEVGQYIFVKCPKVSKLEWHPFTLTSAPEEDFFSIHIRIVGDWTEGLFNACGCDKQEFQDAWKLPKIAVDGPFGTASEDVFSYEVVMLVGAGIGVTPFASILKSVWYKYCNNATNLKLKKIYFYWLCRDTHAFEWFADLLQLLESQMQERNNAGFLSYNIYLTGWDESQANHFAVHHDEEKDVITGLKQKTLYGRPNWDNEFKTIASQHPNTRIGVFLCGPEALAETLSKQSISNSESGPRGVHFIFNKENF
NADPH oxidase 4 (Homo sapiens), sequence (Q9NPH5 whole entry, looked up): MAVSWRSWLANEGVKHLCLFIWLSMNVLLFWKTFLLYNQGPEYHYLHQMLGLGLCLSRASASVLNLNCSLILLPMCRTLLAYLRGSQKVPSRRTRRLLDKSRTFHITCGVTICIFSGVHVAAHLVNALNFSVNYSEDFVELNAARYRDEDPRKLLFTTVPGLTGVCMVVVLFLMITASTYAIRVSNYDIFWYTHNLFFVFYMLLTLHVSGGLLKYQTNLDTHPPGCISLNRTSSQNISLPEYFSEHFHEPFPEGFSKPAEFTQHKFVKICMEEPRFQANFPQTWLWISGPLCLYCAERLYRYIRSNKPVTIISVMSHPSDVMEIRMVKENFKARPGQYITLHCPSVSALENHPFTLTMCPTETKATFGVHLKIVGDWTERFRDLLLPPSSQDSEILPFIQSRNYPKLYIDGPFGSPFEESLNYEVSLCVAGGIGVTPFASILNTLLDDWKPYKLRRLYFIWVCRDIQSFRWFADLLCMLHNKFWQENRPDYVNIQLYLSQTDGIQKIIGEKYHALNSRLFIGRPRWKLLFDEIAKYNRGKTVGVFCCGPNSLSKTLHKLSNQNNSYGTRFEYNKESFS

SMILES	z-score [1]	composite z-score [2]	z-score [3]	z-score [4]	z-score [5]	z-score [6]	z-score [7]	z-score [8]	z-score [9]	z-score [10]
COCCCNC(=O)[C@@]1(CCC(=O)OC(C)(C)C)N=C(c2ccc(OCCCO)cc2)O[C@H]1c1ccccc1N=[N+]=[N-]	1.15 (inactive)	0.286	30.4 (active)	29.3 (active)	2.54 (inactive)	2.43 (inactive)	-0.226	-1.35 (inactive)	0.197 (inactive)	-2.03
CC(C)NC(=O)[C@@]1(c2ccc([N+](=O)[O-])cc2)CC(=O)N(C2CCCCC2)[C@@H]1c1ccc(CO)cc1	1.1 (inactive)	-0.154	0.66 (inactive)	0.168 (inactive)	0.18 (inactive)	-0.0376 (inactive)	-0.391	0.0357 (inactive)	0.164 (inactive)	-0.229
O=C1C2C=CC(C(O)c3cccc(O)c3)N(Nc3ccc([N+](=O)[O-])cc3)C2C(=O)N1c1ccccc1 (stereo not given)	-0.367 (inactive)	0.0361	23.8 (active)	5.34 (inactive)	3.57 (inactive)	1.22 (inactive)	-0.609	-2.1 (inactive)	-4.41 (inactive)	-4.26
COCC(=C=CC[C@H](O)c1ccc(OCCO)cc1)CCO	0.367 (inactive)	0.0774	9.25 (active)	1.02 (inactive)	0.934 (inactive)	0.381 (inactive)	-0.439	1.03 (inactive)	0.57 (inactive)	-0.704
COc1ccc([Si](C)(C)[C@H]2[C@H](CC(=O)N3Cc4ccccc4C[C@H]3CO)O[C@@]3(C(=O)N(Cc4ccc(N5CCOC5=O)cc4)c4ccccc43)[C@@H]2C)cc1	-0.742 (inactive)	-0.0611	8.34 (active)	1.85 (inactive)	0.863 (inactive)	0.82 (inactive)	0.718	-0.659 (inactive)	0.611 (inactive)	-0.344
CCOC(=O)C[C@H]1[C@H](OC(=O)c2ccc(C(=O)c3ccccc3)cc2)[C@@H](NC(=O)C2CCCCC2)c2cc(OCCCO)ccc2N1C(=O)c1ccc2ccccc2n1	1.94 (inactive)	0.596	3.11 (inactive)	0.347 (inactive)	-0.238 (inactive)	0.0872 (inactive)	0.0955	-1.62 (inactive)	0.402 (inactive)	0.124
CCC1=C2CN(Cc3ccccc3)[C@@H](C(=O)Cc3ccccc3)C2C=CCC1 (stereo not given in full)	0.806 (inactive)	-0.0984	0.26 (inactive)	-1.13 (inactive)	0.564 (inactive)	-2 (inactive)	0.492	-1.12 (inactive)	-1.42 (inactive)	-0.123
CC(C)C(CO)N1C(=O)[C@@H]2C3C(=O)OCCC/C=C\[C@H]3OC23C=CCN(Cn2nnc4ccccc42)C(=O)[C@@H]13 (stereo not given in full)	0.302 (inactive)	-0.147	0.897 (inactive)	-0.364 (inactive)	-0.443 (inactive)	0.234 (inactive)	1.36	1.23 (inactive)	0.806 (inactive)	1.51
C=CCNC(=O)[C@@H]1[C@H]2C(=O)O[C@H](c3ccccc3)[C@H](c3ccccc3)N2[C@H](c2ccccc2OCCO)[C@@]12C(=O)Nc1ccc(C#CCCO)cc12	-2.32 (inactive)	-0.674	5.68 (inactive)	1.15 (inactive)	0.206 (inactive)	0.778 (inactive)	0.0309	0.734 (inactive)	0.627 (inactive)	0.849
CCOC(=O)C1=CC[C@@H](c2ccccc2)N(S(=O)(=O)c2ccc(C)cc2)[C@H]1c1ccccc1	-1.11 (inactive)	0.155	1.97 (inactive)	0.945 (inactive)	0.369 (inactive)	0.24 (inactive)	-0.685	0.18 (inactive)	-0.464 (inactive)	1.75
COC(=O)[C@@]1(Cc2ccc(OC)cc2)[C@H]2c3cc(C(=O)N4CCCC4)n(CCO)c3C[C@H]2CN1C(=O)c1ccccc1	-1.72 (inactive)	0.399	2.85 (inactive)	0.766 (inactive)	1.66 (inactive)	0.815 (inactive)	0.604	-0.0722 (inactive)	-2.96 (inactive)	-4.86
C=CCN1Cc2ccccc2[C@@H]2OC(c3ccc(OCCCO)cc3)=N[C@]2(CC=C)C1=O	0.408 (inactive)	1.49	22.5 (active)	7.24 (inactive)	5.55 (inactive)	1.33 (inactive)	-0.218	-1.98 (inactive)	0.452 (inactive)	1.03
[N-]=[N+]=Nc1ccccc1C[C@@]1(C(=O)N2CCOCC2)N=C(c2ccc(OCCCO)cc2)O[C@@H]1c1ccccc1	0.345 (inactive)	-0.88	28.5 (active)	23.8 (active)	3.6 (inactive)	2.07 (inactive)	-0.0419	0.437 (inactive)	0.265 (inactive)	-1.66
